KKLEB tox: counter-screen for CF NF-kB inhibitors: cytotoxicity; KKLEB CF airway cells viability, ATPlite luminescence, overnight; active compounds read low; cells stimulated with P. aeruginosa culture filtrate; hit rate 0.36% among 360,000; AID 602141; activity change (cytotoxicity), % at 5 µM;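 active = corrected activity change at or below -50% at 5 µM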
CF NFkB inh: blocks PAF-induced NF-kB reporter in cystic fibrosis cells; hit rate 0.86% among 360,000; AID 588850; inhibition, % at 5 µM; KKLEB NF-kB-GFP reporter, GFP fluorescence overnight;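 active = at least 50% inhibition at 5 µM, scaled per plate between neutral and stimulator controls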;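 also: PAF is a Pseudomonas aeruginosa culture filtrate used as stimulus; plate controls were PAF-stimulated DMSO wells for no effect and unstimulated DMSO wells for full effect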
CHOP inh: blocks CHOP induction under ER stress; hit rate 3.8% among 220,000; inhibition, % at 10 µM; CHO-K1 CHOP-promoter luciferase, tunicamycin-induced, 15-18 h;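 active = compounds that reduced the stress-induced luciferase reporter signal by more than about 70% of percent inhibition, limit read from the data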;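 also: 0% = tunicamycin plus vehicle and 100% = wells without tunicamycin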
HIF-2a inh: blocks HIF-2a reporter activity; 786-0 RCC cells HIF-2a reporter, luciferase luminescence, overnight; hit rate 0.72% among 360,000; inhibition, % at 18.8 µM;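 active = inhibition of the luminescence signal of 40% or more relative to plate controls, in a single-dose primary screen at 18.75 µM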
Peg3 promoter: reduces Peg3 promoter-driven luciferase expression in HeLa; HeLa PEG-Prom luciferase reporter, luminescence, overnight; inhibition, % at 20 µM; hit rate 1.7% among 360,000;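 active = inhibition of at least 50% at 20 µM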
TRPM1 prom inh: MITF TRPM1 promoter inhibition in SK-MEL-5 cells | AID 488899 | inhibition, % at 12.5 µM | hit rate 0.83% among 330,000 | SK-MEL-5 TRPM1 promoter luciferase, 24 h;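 active = mean inhibition across replicates of 60% or more, whatever share of single replicates reaches that level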
Mdm2 MdmX conf: confirmation of inhibitors of human Mdm2/MdmX interaction, set 2. hit rate 99% among 740. inhibition, % at 8 µM. SaOS-2 split-luciferase Mdm2/MdmX complementation, luminescence. AID 504601. shares compounds with HIF-2a inh;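 active = mean inhibition of the luminescence signal across two replicates at or above 26 percent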
HIF-2a inh conf: HIF-2a inhibition, single concentration confirmation; shares compounds with HIF-2a inh; 786-0 RCC cells, HIF-2a luciferase reporter luminescence, overnight; inhibition, % at 18.8 µM; hit rate 56% among 1,800; AID 651580;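 active = mean inhibition across four replicates of at least 40 percent at the single tested concentration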
HIF-1a cs: inhibits HIF-1a reporter, a counter-screen for HIF-2a inhibitors; shares compounds with HIF-2a inh; inhibition, % at 18.8 µM; hit rate 72% among 1,800; AID 651589; MiaPaCa-2 HIF-1a luciferase reporter, desferoxamine, overnight;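 active = mean inhibition of the reporter signal across four replicates at the single tested dose of 50% or more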
Numbers without * were called inactive; ? = inconclusive; . = no result given. Sampled rows, rich in hits. Any-hit rate of the full collection: about 4.3%.

SMILES	KKLEB tox	CF NFkB inh	CHOP inh	HIF-2a inh	Peg3 promoter	TRPM1 prom inh	HIF-2a inh conf	HIF-1a cs	others
CCN(CC)c1ccc(/C=N/n2nnnc2N)c(O)c1	-4.4	8.3	-24.0	-137.0	-111.4	-18.6	.	.
Cc1c(Nc2cc(Cl)c3nonc3c2[N+](=O)[O-])c(=O)n(-c2ccccc2)n1C	-55.6*	94.0*	108.1*	98.1*	104.7*	101.8*	98.5*	104.6*	Mdm2 MdmX conf=103.2*
Cc1ccccc1-n1nnnc1SCC(=O)NNC(=O)c1ccc(NC(=O)CC#N)cc1	-8.4	2.3	.	-9.6	6.7	0.5	.	.
OCc1ccc(O)c2ncccc12	-2.2	19.2	13.3	2.8	27.4	?	.	.
N#Cc1sc2nccc(Nc3ccccc3)c2c1N	-13.5	81.3*	.	16.9	23.4	.	.	.	Mdm2 MdmX conf=91.2*
CC1(C(=O)NCC2CCCCC2)CCN1CCc1ccccc1 (stereo not given)	-12.6	-21.6	.	8.7	7.6	.	.	.
CC1CCCCC1NC(=S)Nc1ccc(SC(F)F)cc1 (stereo not given)	-10.0	23.2	-12.5	-149.3	-39.5	-32.8	.	.
CC1(Oc2ccc3ccccc3c2)CCN(Cc2ccc(OC(F)(F)F)cc2)C1 (stereo not given)	5.4	-6.8	.	10.6	11.1	.	.	.
O=[N+]([O-])c1c(Nc2cccc(O)c2)cc(Cl)c2nonc12	-91.6*	91.3*	.	89.7*	102.8*	77.5*	95.3*	105.1*	Mdm2 MdmX conf=103.7*
CN(C)Cc1c(O)ccc2c1O/C(=C\C=C\c1ccccc1)C2=O	13.8	7.6	5.1	11.2	20.8	93.0*	.	.	Mdm2 MdmX conf=11.0
CN(C)CCCNc1cc(C(C)(C)C)nc2c(-c3ccc(Cl)cc3)cnn12	-18.7	38.3	48.1	-41.8	103.6*	-26.4	.	.	Mdm2 MdmX conf=102.5*
Cc1oc(-c2cccc(Cl)c2)nc1CN1CCC(C(=O)NCCCN2CC(C)CC(C)C2)CC1 (stereo not given)	-3.3	-6.5	.	1.4	91.6*	96.2*	.	.	Mdm2 MdmX conf=103.5*
O=[N+]([O-])c1ccc(O)c(-c2cc(C(F)(F)F)nc(-c3ccccc3)n2)c1	-65.0*	72.1*	.	27.0	79.1*	89.5*	.	.	Mdm2 MdmX conf=102.5*
COc1ccccc1NC(=S)N=Nc1c(O)[nH]c2ccc(Br)cc12	-17.6	23.3	-20.3	6.7	92.5*	21.4	.	.	Mdm2 MdmX conf=84.2*
Cc1ccc(CNC(=O)COC(=O)CCCOc2ccc(Cl)cc2Cl)cc1	5.7	-1.1	30.7	62.4*	3.3	19.4	69.7*	56.6*
CN1CCN(Cc2nc3ccccc3c(=O)n2Cc2nc(-c3ccc4ccccc4c3)cs2)CC1	-44.7	4.5	88.1*	62.4*	105.3*	88.1*	-9.6	105.8*
Oc1ccc(N=Nc2ccccc2)cc1	-5.6	15.2	.	-312.9	-354.2	-121.1	.	.
COc1cccc(-n2c(SCC(=O)Nc3cc(C)on3)nc3c([nH]c4ccccc43)c2=O)c1	-11.1	7.8	-9.0	39.4*	28.0	.	0.7	22.5
Cc1nc(SCCC(=O)O)c2cc(-c3ccccc3)sc2n1	-7.4	13.4	.	85.0*	1.3	51.5	91.5*	49.6
OCCNCc1ccc(OCc2ccc(Cl)cc2Cl)cc1	3.0	-7.5	-16.8	-74.3	-40.8	-22.9	.	.
O=C1NC[C@@H](CCCCN2C[C@H](Cc3ccc(O)cc3)N(Cc3ccccc3)C(=O)C2=O)N(Cc2ccccc2)C1=O	.	.	.	5.5	.	.	.	.
O=C(Nc1ccc2c(c1)OCO2)C(=O)c1c[nH]c2ccccc12	-11.1	-27.8	.	-229.9	-265.4	-36.8	.	.
COc1cc(C(C)=O)ccc1OC(=O)N1CCOCC1	5.4	10.3	.	14.4	-5.0	.	.	.
Oc1cc(OCc2ccccc2)ccc1-c1[nH]ncc1-c1ccccc1	4.2	-5.1	4.8	57.3*	17.7	4.2	-12.5	13.1
Cc1ccc(NC(=O)CCC(=O)N/N=C/c2coc3ccccc3c2=O)cc1	-4.9	11.4	4.3	53.0*	23.9	5.1	-6.6	16.4
SMILES	KKLEB tox	CF NFkB inh	CHOP inh	HIF-2a inh	Peg3 promoter	TRPM1 prom inh	HIF-2a inh conf	HIF-1a cs	others
C/C(=N\OC(=O)c1ccc(Br)cc1)c1ccccn1	5.3	-4.7	-2.0	-23.0	-101.9	1.8	.	.
CCOc1ccc(-c2cc(CCCC(=O)Nc3cccc(OC)c3)no2)cc1	-6.2	5.6	.	41.5*	-12.5	?	52.4*	70.1*
O=C1c2cccc3cccc(c23)C(=O)N1OS(=O)(=O)c1ccccc1	-1.8	-25.2	31.8	-49.6	-157.2	-15.2	.	.
CN(C(=O)CSc1cc(C(=O)c2nccn2C)c2ccccc2n1)c1ccccc1	-5.9	22.9	-2.5	50.1*	49.6	16.5	28.8	51.7*
Cc1ccc(S(=O)(=O)c2ccc([N+](=O)[O-])cn2)cc1	-72.0*	96.1*	.	83.3*	106.8*	90.8*	61.7*	64.5*	Mdm2 MdmX conf=103.0*
COC(=O)[C@@]1(C)[C@H]2C(=O)N(Cc3ccccc3)C(=O)[C@H]2[C@H]2CN=C(SCc3ccc(Cl)cc3)N21	0.8	13.6	.	10.7	10.8	0.8	.	.	Mdm2 MdmX conf=102.7*
O=C1NCCc2c1[nH]c1ccc([N+](=O)[O-])cc21	-3.3	32.9	46.1	18.8	38.1	3.2	.	.
CCOc1ccc(-c2cc(CCCC(=O)Nc3cc(OC)ccc3OC)no2)cc1	20.8	-11.4	51.4	56.5*	-38.0	49.3	78.6*	51.7*
C=CCNc1nc(NCCNC(C)=O)c2sc(-c3ccccc3)cc2n1	-6.7	18.7	.	-56.3	-26.1	.	.	.
ON=Cc1ccnc2ccccc12	-13.0	35.8	.	10.6	7.0	.	.	.
Cc1ccsc1C(=O)N1CCC1(C)C(=O)NS(=O)(=O)c1ccc(C#N)cc1 (stereo not given)	0.2	-7.5	.	14.0	-7.1	.	.	.
O=C1OC(c2ccccc2)(c2ccc3cc(O)ccc3c2)c2ccccc21 (stereo not given)	-18.6	-1.1	.	40.4*	78.8*	5.7	19.2	98.0*
CN(CC(=O)NCCc1ccc(F)cc1)Cc1cccc(Cl)c1	-25.9	17.1	18.7	1.5	0.3	-7.4	.	.
CCc1[nH]nc2c1C(c1ccc(Br)s1)C(C#N)=C(N)O2 (stereo not given)	-1.0	8.2	29.8	40.9*	10.6	12.7	9.0	11.6
CO/N=C(\Cn1ncc(N2CCCC2)c(Br)c1=O)c1ccc(Cl)cc1	-4.8	1.9	42.0	20.9	17.2	-1.5	.	.

Screening results as filed in PubChem BioAssay.
